This test deals with A673/TR/shEF. Put plainly: cell viability (LOESS-normalised, relative to median of negative controls) (log2 ratio); higher = more viable cells (less compound effect), active = hit call of the paper (over 3 MAD below the median). The settings on record: treatment time: 72 h. In short, it runs like this: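 A673/TR/shEF Ewing sarcoma cells were plated at 1,500 per well in 384-well plates and cultured with or without doxycycline, added 24 h before compounds, to induce EWS-FLI1 shRNA knockdown. Library compounds at two or more concentrations, alongside DMSO controls, were applied for three days. Cell viability was measured by CellTiter-Glo luminescence on an Envision reader. Readings were LOESS-corrected per plate, divided by the median of negative controls and log2-transformed, and hits were wells lying at least three median absolute deviations from the median of all screened wells.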

Where [1] appears, read: 0.25 µM, library screen: screen1, EWS-FLI1 expression: high (no doxycycline).
[2] abbreviates: 0.25 µM, library screen: screen1, EWS-FLI1 expression: low (doxycycline-induced shRNA knockdown).
The mark [3] stands for this setting: 2.5 µM, library screen: screen1, EWS-FLI1 expression: high (no doxycycline).
The mark [4] stands for this setting: 2.5 µM, library screen: screen1, EWS-FLI1 expression: low (doxycycline-induced shRNA knockdown).
[5] abbreviates: 0.103 µM, library screen: screen3, EWS-FLI1 expression: high (no doxycycline).
[6] abbreviates: 0.103 µM, library screen: screen3, EWS-FLI1 expression: low (doxycycline-induced shRNA knockdown).
[7] abbreviates: 0.308 µM, library screen: screen3, EWS-FLI1 expression: high (no doxycycline).
[8] abbreviates: 0.308 µM, library screen: screen3, EWS-FLI1 expression: low (doxycycline-induced shRNA knockdown).
[9] abbreviates: 0.926 µM, library screen: screen3, EWS-FLI1 expression: high (no doxycycline).
[10] abbreviates: 0.926 µM, library screen: screen3, EWS-FLI1 expression: low (doxycycline-induced shRNA knockdown).
[11] abbreviates: 2.8 µM, library screen: screen3, EWS-FLI1 expression: high (no doxycycline).
The mark [12] stands for this setting: 2.8 µM, library screen: screen3, EWS-FLI1 expression: low (doxycycline-induced shRNA knockdown).
[13] abbreviates: 8.3 µM, library screen: screen3, EWS-FLI1 expression: high (no doxycycline).
[14] abbreviates: 8.3 µM, library screen: screen3, EWS-FLI1 expression: low (doxycycline-induced shRNA knockdown).
Setting [15] is: 25 µM, library screen: screen3, EWS-FLI1 expression: high (no doxycycline).
[16] abbreviates: 25 µM, library screen: screen3, EWS-FLI1 expression: low (doxycycline-induced shRNA knockdown).
[17] abbreviates: 0.25 µM, library screen: screen2, EWS-FLI1 expression: high (no doxycycline).
The mark [18] stands for this setting: 0.25 µM, library screen: screen2, EWS-FLI1 expression: low (doxycycline-induced shRNA knockdown).
[19] abbreviates: 2.5 µM, library screen: screen2, EWS-FLI1 expression: high (no doxycycline).
The mark [20] stands for this setting: 2.5 µM, library screen: screen2, EWS-FLI1 expression: low (doxycycline-induced shRNA knockdown).

In all, about 3,200 compounds went through this assay and about 300 (9.4%) showed activity. The sample as a whole holds a higher share of actives than the screen did. A number with no mark means an inactive call.

Turning to `COc1ccc(C(C)C(=O)c2ccc(O)cc2O)cc1` (stereo not given), the “cell viability (log2)” value reads like this: under setting [1], 0.0783; under setting [2], 0.0339; under setting [3], 0.16; under setting [4], 0.123.
Turning to `CCOc1ccc(C(=O)c2cc(O)c(OC)c(OC)c2O)cc1`, the “cell viability (log2)” value by setting is: under setting [1], 0.0714; under setting [2], 0.0518; under setting [3], 0.162; under setting [4], 0.129.
The like results for `CC(=O)OC1CCC2(C)C3=C(CC[C@H]2C1(C)C)[C@@]1(C)CC[C@@H]([C@@H](C)CCC=C(C)C)[C@]1(C)CC3` (stereo not given in full) were, in that order, 0.058, -0.000522, 0.0338 and -0.0772.
In the case of `CCN1C(=O)/C(=C\c2cn(CCC#N)nc2-c2ccc(F)cc2)SC1=S`, the “cell viability (log2)” value is 0.0868 under setting [1], 0.118 under setting [2], 0.107 under setting [3] and -0.0141 under setting [4].
With `O=C(NCc1ccco1)/C(=C\c1ccco1)NC(=O)c1cccs1`, the “cell viability (log2)” value is, setting by setting: under setting [1], 0.0268; under setting [2], 0.0429; under setting [3], 0.0986; under setting [4], 0.0245.
Turning to `O[C@@H](c1cc(C(F)(F)F)nc2c(C(F)(F)F)cccc12)[C@H]1CCCCN1`, the “cell viability (log2)” value is, setting by setting: under setting [1], 0.149; under setting [2], 0.0284; under setting [3], 0.156; under setting [4], 0.0765.
Turning to `OCC1OC(O)C(O)C(O)C1O` (stereo not given), the “cell viability (log2)” value by setting is: under setting [5], 0.00138; under setting [6], 0.0347; under setting [7], 0.0849; under setting [8], 0.0509; under setting [9], 0.0635; under setting [10], 0.0529. In addition, the “cell viability (log2)” value was 0.0615 under setting [11]; 0.0566 under setting [12]; 0.0472 under setting [13]; -0.0279 under setting [14]; 0.168 under setting [15]; 0.04 under setting [16].
With `C=C1c2c(Cl)ccc(O)c2C(O)=C2C(=O)[C@]3(O)C(O)=C(C(N)=O)C(=O)[C@@H](N(C)C)[C@@H]3[C@@H](O)[C@H]12.O=C(O)c1cc(S(=O)(=O)O)ccc1O`, the “cell viability (log2)” value was -0.128 (active) under setting [1], 0.0882 under setting [2], -0.126 (active) under setting [3] and 0.0927 under setting [4].
Regarding `C=C1c2cccc(O)c2C(O)=C2C(=O)[C@]3(O)C(O)=C(C(N)=O)C(=O)[C@@H](N(C)C)[C@@H]3[C@@H](O)[C@H]12`, the “cell viability (log2)” value is, setting by setting: under setting [5], -0.0411; under setting [6], 0.0402; under setting [1], -0.16 (active); under setting [2], 0.0695; under setting [7], -0.0282; under setting [8], 0.0462. The “cell viability (log2)” value was -0.105 under setting [9]; 0.0725 under setting [10]; -0.0967 (active) under setting [3]; 0.152 under setting [4]; -0.0751 under setting [11]; 0.0891 under setting [12]. Further, the “cell viability (log2)” value is, setting by setting: under setting [13], -0.0644; under setting [14], 0.0589; under setting [15], -0.0984; under setting [16], 0.0914.
As for `CN(C)c1ccc(O)c2c1C[C@H]1C[C@H]3[C@H](N(C)C)C(=O)C(C(N)=O)=C(O)[C@@]3(O)C(=O)C1=C2O`, the “cell viability (log2)” value under setting [1] is -0.177 (active); the “cell viability (log2)” value under setting [2] was -0.0588; the “cell viability (log2)” value under setting [17] was 0.0664; the “cell viability (log2)” value under setting [18] is 0.133; the “cell viability (log2)” value under setting [3] is -0.0936 (active); the “cell viability (log2)” value under setting [4] was 0.0344. Besides, the “cell viability (log2)” value was 0.00725 under setting [19] and 0.0554 under setting [20].
For the compound `C[C@H]1c2cccc(O)c2C(O)=C2C(=O)[C@]3(O)C(O)=C(C(N)=O)C(=O)[C@@H](N(C)C)[C@@H]3[C@@H](O)[C@@H]21`, the “cell viability (log2)” value by setting is: under setting [1], 0.0339; under setting [2], 0.251; under setting [17], 0.0723; under setting [18], 0.0745; under setting [3], 0.0598; under setting [4], 0.256. Moreover, the “cell viability (log2)” value is -0.00226 under setting [19] and 0.0538 under setting [20].
In the case of `CCCCCCCCCCCCCCC[C@@H](O)[C@H](CO)NC(C)=O`, the “cell viability (log2)” value was 0.176 under setting [17], 0.139 under setting [18], 0.0603 under setting [19] and 0.124 under setting [20].
For the compound `NC(=S)c1ccc[n+]([C@@H]2O[C@H](COP(=O)(O)OP(=O)(O)OC[C@H]3O[C@@H](n4cnc5c(N)ncnc54)[C@H](OP(=O)(O)O)[C@@H]3O)[C@@H](O)[C@H]2[O-])c1`, the “cell viability (log2)” value runs as follows: under setting [17], 0.209; under setting [18], 0.145; under setting [19], 0.254; under setting [20], 0.143.
As for `Clc1ccc(CN2CCN(Cc3c[nH]c4ccccc34)CC2)cc1`, the “cell viability (log2)” value is, setting by setting: under setting [1], 0.142; under setting [2], 0.175; under setting [3], 0.152; under setting [4], 0.116.
For `COc1ccc2c(c1)OCC(=Cc1ccc(OC)c(O)c1)C2=O`, in that order: 0.111, 0.0739, 0.125 and 0.0254.
As to `CCOC(=O)C1=C(C)NC2=C(C(=O)CC(C)(C)C2)C1c1coc2ccccc2c1=O` (stereo not given), the “cell viability (log2)” value runs as follows: under setting [1], 0.113; under setting [2], 0.123; under setting [3], 0.0647; under setting [4], 0.0912.
Take `COc1ccc(CNS(=O)(=O)c2ccc(NC(C)=O)cc2)cc1`: the “cell viability (log2)” value runs as follows: under setting [1], 0.136; under setting [2], 0.114; under setting [3], 0.073; under setting [4], 0.0317.
In the case of `CC(=O)O[C@@H]1CC2C(C)(C)CCC[C@]2(C)C2CC[C@]3(C)C(=CC(=O)O[C@H]3c3ccoc3)[C@@]21C` (stereo not given in full), the “cell viability (log2)” value by setting is: under setting [1], 0.0969; under setting [2], 0.0706; under setting [3], 0.0583; under setting [4], 0.123.

The values above are taken from the supplement of paper PMC6089552.
